{"source": "PubChem BioAssay", "note": "Calls of active or inactive are those of the source."}
{"assay": "A549 lung cancer cell viability effects, profiling panel, resazurin fluorescence, 24 h, PK04 Diversity Set (AID 1171); note: test concentration not given here", "conditions": "higher = more signal, called active from +8 up or from −8 down"}
{"smiles": "CC1CC/C=C\\[C@H]2OC34C=CCN(c5ccc6ccccc6c5)C(=O)[C@H]3N(CCCCCO)C(=O)[C@@H]4C2C(=O)O1", "note": "(stereo not given in full)", "z-score": "-0.292 (inactive)"}
{"smiles": "CN1C(=O)C2C=CC(C(O)C(C)(C)C)N(Nc3ccccc3)C2C1=O", "note": "(stereo not given)", "z-score": "-0.463 (inactive)"}
{"smiles": "Cc1ccc(S[C@]2(C(=O)NCCCN(C)C)CC(=O)N(Cc3ccccc3)[C@@H]2c2ccc(CO)cc2)cc1", "z-score": "0.516 (inactive)"}
{"smiles": "O=C1O[C@H](c2ccccc2)[C@H](c2ccccc2)N2[C@H]1[C@@H](C(=O)NC[C@H](O)c1ccccc1)[C@]1(C(=O)Nc3ccc(C#CC4=CCCCC4)cc31)[C@H]2c1ccc(O)cc1", "z-score": "0.237 (inactive)"}
{"smiles": "O=C(CS)NCCCCCNC(=O)[C@H]1C[C@H]2C(=O)N[C@@H](Cc3ccccc3)C(=O)N2[C@H]1c1cccc(OCCO)c1", "z-score": "0.363 (inactive)"}
{"smiles": "CCCC[C@H]1OB(O)C[C@H]2C1=C(COc1ccccc1)C[C@H]1C(=O)N(Cc3ccccc3)C(=O)[C@H]12", "z-score": "0.574 (inactive)"}
{"smiles": "O=c1cccc(-c2cccc3ccccc23)o1", "z-score": "0.058 (inactive)"}
{"smiles": "CCCCCN1CC=CC23O[C@@H]4C=CCCOC(=O)C4[C@H]2C(=O)N(CCCO)[C@@H]3C1=O", "note": "(stereo not given in full)", "z-score": "-0.0645 (inactive)"}
{"smiles": "CS(=O)(=O)CCOC(=O)C1=CC(c2ccc(CO)cc2)=CC(c2cccs2)N(Cc2cccc(OC(F)(F)F)c2)C=C1C(=O)OCCS(C)(=O)=O", "note": "(stereo not given)", "z-score": "-0.481 (inactive)"}
{"smiles": "C#C[C@H](O[Si](C#CCCCCCC)(C(C)C)C(C)C)c1ccccc1", "z-score": "0.815 (inactive)"}
{"smiles": "COc1ccc([Si](C)(C)[C@@H]2[C@@H](CCO)O[C@]3(C(=O)N(Cc4ccccc4)c4ccc(N(C=O)c5ccccc5)cc43)[C@H]2C)cc1", "z-score": "-2.31 (inactive)"}
{"smiles": "C=C(COC)C(=O)CC[C@H](OC(=O)c1cccnc1)c1ccccc1OCCO", "z-score": "0.138 (inactive)"}
{"smiles": "C=CCC(OC(C)=O)[C@@H]1[C@@H](N(Cc2cc3ccccc3o2)C(=O)c2ccc(C)cc2)c2cc(OCCCO)ccc2N1C(=O)c1ccc(-c2ccccc2)cc1", "note": "(stereo not given in full)", "z-score": "0.875 (inactive)"}
{"smiles": "NC(=O)[C@]1(Cc2ccccc2)N=C(c2ccc(OCCCO)cc2)O[C@@H]1c1ccccc1", "z-score": "-0.784 (inactive)"}
{"smiles": "[N-]=[N+]=NCc1ccccc1C[C@]1(C(=O)NCCN2CCOCC2)N=C(c2ccc(OCCCO)cc2)O[C@H]1c1ccccc1CN=[N+]=[N-]", "z-score": "-0.403 (inactive)"}
{"smiles": "CCOC(=O)C1=CC[C@@H](c2cccc(Cl)c2)N(S(=O)(=O)c2ccc(C)cc2)[C@H]1c1ccc(C#N)cc1", "z-score": "1.27 (inactive)"}
{"smiles": "O=c1cccc(-c2ccccc2)o1", "z-score": "0.299 (inactive)"}
{"smiles": "CC(=O)NCCCC[C@@H]1NC(=O)[C@@H]2C[C@H](C(=O)NCc3ccc(F)cc3)[C@H](c3ccc(O)cc3)N2C1=O", "z-score": "0.361 (inactive)"}
{"smiles": "O=C1OCCC=C[C@H]2OC34C=CCN(c5ccc6ccccc6c5)C(=O)[C@H]3N(CCCCCCO)C(=O)[C@@H]4C12", "note": "(stereo not given in full)", "z-score": "0.866 (inactive)"}
{"smiles": "O=C1OCCC/C=C\\[C@H]2OC34C=CCN(Cn5nnc6ccccc65)C(=O)[C@H]3N(CCCO)C(=O)[C@@H]4C12", "note": "(stereo not given in full)", "z-score": "0.651 (inactive)"}
{"smiles": "CC(C)OC(=O)C1=CCC(c2cccc(Cl)c2)O1", "note": "(stereo not given)", "z-score": "1.09 (inactive)"}
{"smiles": "O=C1[C@H]2C=C(Br)[C@H](C[C@@H]2OCCOCCO)[C@@]12CO2", "z-score": "-0.274 (inactive)"}
{"smiles": "O=c1cccc(-c2ccc3ccccc3c2)o1", "z-score": "-0.223 (inactive)"}
{"smiles": "CCCCCCCCCCC(O)C1C=CC2C(=O)N(c3ccccc3)C(=O)C2N1Nc1ccc([N+](=O)[O-])cc1", "note": "(stereo not given)", "z-score": "0.381 (inactive)"}
{"smiles": "CN1C(=O)C2C=CC(C(O)c3ccccc3)N(NC(=O)OC(C)(C)C)C2C1=O", "note": "(stereo not given)", "z-score": "-0.449 (inactive)"}
{"smiles": "CN(C)CCCC[C@@H]1NC(=O)[C@@H]2C[C@H](C(=O)NCCCCCCN)[C@H](c3ccc(O)cc3)N2C1=O", "z-score": "0.291 (inactive)"}
{"smiles": "CCOC(=O)C[C@H]1[C@H](OC(=O)c2cc3ccccc3oc2=O)[C@@H](NC(=O)c2ccc3ccccc3c2)c2cc(OCCCO)ccc2N1C(=O)c1ccccc1", "z-score": "-1.01 (inactive)"}
{"smiles": "COc1ccc([Si](C)(C)[C@@H]2[C@@H](CCO)O[C@]3(C(=O)N(Cc4ccc(N5C(=O)c6cccc7cccc5c67)cc4)c4ccccc43)[C@H]2C)cc1", "z-score": "-1.43 (inactive)"}
{"smiles": "O=C(NCC(O)CO)[C@@]1(Cc2ccccc2)COC(c2ccc(OCCCO)cc2)=N1", "note": "(stereo not given in full)", "z-score": "-0.0991 (inactive)"}
{"smiles": "CC(C)(C)OC(=O)CC[C@]1(C(=O)NCC(O)CO)N=C(c2ccc(OCCCO)cc2)O[C@H]1c1ccccc1CN=[N+]=[N-]", "note": "(stereo not given in full)", "z-score": "-0.323 (inactive)"}
{"smiles": "C=C(/C(=C/C[C@@H](OC(C)=O)c1ccc(CO)o1)c1cnc2ccccc2c1)C(C)C", "z-score": "-1.45 (inactive)"}
{"smiles": "O=C1O[C@H](c2ccccc2)[C@H](c2ccccc2)N2[C@H]1[C@@H](C(=O)NC[C@H](O)c1ccccc1)[C@]1(C(=O)Nc3ccc(C#CC4(O)CCCCCC4)cc31)[C@H]2c1ccccc1OCCO", "z-score": "-1.39 (inactive)"}
{"smiles": "O=C1C[C@@](C(=O)O)(c2ccc([N+](=O)[O-])cc2)[C@@H](c2ccc(CO)cc2I)N1C1CCCCC1", "z-score": "0.597 (inactive)"}
{"smiles": "COc1ccc(CCNC(=O)[C@@]2(C)c3ccccc3C(=O)N(Cc3ccccc3)[C@H]2c2ccc(CO)cc2)cc1", "z-score": "2.17 (inactive)"}
{"smiles": "CC1CC/C=C\\[C@H]2OC34C=CCN(Cn5nnc6ccccc65)C(=O)[C@H]3N(CCCO)C(=O)[C@@H]4C2C(=O)O1", "note": "(stereo not given in full)", "z-score": "0.356 (inactive)"}
